Results taken from PubChem BioAssay AID1159580 (chemical genetic matrix, 2015).
The campaign covered roughly 5,500 compounds. About 2,000 (36%) were called active. Roughly 18% stayed inconclusive and do not appear here. No stated cut-off is given here; in the data, active means normalized growth mostly below about 0.91 (no sharp cut-off); inconclusive means no clear call, values can overlap the other calls; inactive means mostly above about 0.92. This is one part of the list.

Assay: chemical genetic growth profiling, strain panel (AID 1159580);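 further: tested at 20 µM; growth read once vehicle control cultures reached saturation at 30 °C; 1 = growth at the plate median or of vehicle wells; lower values mean less growth of the strain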
Details: growth OD

Measured: normalized growth

NC(=O)c1ccccc1O
inactive: S. cerevisiae deletion strains, locus YJR066W, strain TOR1, hits give low values 0.999 | S. cerevisiae deletion strains, locus YKL009W, strain mrt4, hits give low values 1.01 | S. cerevisiae deletion strains, locus YKL068W, hits give low values 0.995 | S. cerevisiae deletion strains, locus YKL085W, strain MDH1 (second series), hits give low values 1 | S. cerevisiae deletion strains, locus YKL085W, strain MDH1, hits give low values 1 | S. cerevisiae deletion strains, locus YKL160W, strain elf1, hits give low values 0.985 | S. cerevisiae deletion strains, locus YKL190W, strain CNB1, hits give low values 0.998 | S. cerevisiae deletion strains, locus YKR001C, strain vps1, hits give low values 1 | S. cerevisiae deletion strains, locus YKR026C, strain gcn3, hits give low values 0.971 | S. cerevisiae deletion strains, locus YKR091W, strain srl3, hits give low values 0.971 | S. cerevisiae deletion strains, locus YLL001W, strain dnm1, hits give low values 0.909 | S. cerevisiae deletion strains, locus YLL026W, hits give low values 0.993 | S. cerevisiae deletion strains, locus YLL041C, strain sdh2, hits give low values 0.969 | S. cerevisiae deletion strains, locus YLR027C, strain aat2, hits give low values 0.981 | S. cerevisiae deletion strains, locus YLR039C, strain RIC1, hits give low values 1 | S. cerevisiae deletion strains, locus YLR058C, strain SHM2, hits give low values 1.01 | S. cerevisiae deletion strains, locus YLR102C, strain apc9, hits give low values 1.01 | S. cerevisiae deletion strains, locus YLR113W, strain HOG1, hits give low values 0.999 | S. cerevisiae deletion strains, locus YLR221C, strain rsa3, hits give low values 1.03 | S. cerevisiae deletion strains, locus YLR258W, strain gsy2, hits give low values 0.988 | S. cerevisiae deletion strains, locus YLR262C, strain YPT6 (second series), hits give low values 0.947 | S. cerevisiae deletion strains, locus YLR262C, strain YPT6, hits give low values 0.986 | S. cerevisiae deletion strains, locus YLR268W, strain sec22, hits give low values 1.04 | S. cerevisiae deletion strains, locus YLR320W, strain mms22, hits give low values 0.996 | S. cerevisiae deletion strains, locus YLR330W, strain CHS5, hits give low values 1.01 | S. cerevisiae deletion strains, locus YLR342W, strain FKS1 (second series), hits give low values 1.02 | S. cerevisiae deletion strains, locus YLR342W, strain FKS1, hits give low values 0.978 | S. cerevisiae deletion strains, locus YLR357W, strain rsc2, hits give low values 0.952 | S. cerevisiae deletion strains, locus YLR370C, strain arc18, hits give low values 0.964 | S. cerevisiae deletion strains, locus YLR371W, strain rom2, hits give low values 1.01 | S. cerevisiae deletion strains, locus YLR384C, strain iki3, hits give low values 0.963 | S. cerevisiae deletion strains, locus YLR418C, strain cdc73, hits give low values 1.02 | S. cerevisiae deletion strains, locus YML016C, strain PPZ1, hits give low values 1 | S. cerevisiae deletion strains, locus YML032C, strain rad52, hits give low values 1.01 | S. cerevisiae deletion strains, locus YML120C, strain ndi1, hits give low values 0.954 | S. cerevisiae deletion strains, locus YML124C, strain tub3, hits give low values 1.01 | S. cerevisiae deletion strains, locus YMR058W, strain fet3, hits give low values 0.987 | S. cerevisiae deletion strains, locus YMR078C, strain ctf18, hits give low values 1 | S. cerevisiae deletion strains, locus YMR125W, strain sto1, hits give low values 0.962 | S. cerevisiae deletion strains, locus YMR129W, hits give low values 0.974 | S. cerevisiae deletion strains, locus YMR205C, strain PFK2, hits give low values 0.978 | S. cerevisiae deletion strains, locus YMR223W, strain ubp8, hits give low values 0.988 | S. cerevisiae deletion strains, locus YMR231W, strain pep5, hits give low values 0.965 | S. cerevisiae deletion strains, locus YMR307W, strain GAS1, hits give low values 1.03 | S. cerevisiae deletion strains, locus YNL067W, strain RPL9B, hits give low values 0.99 | S. cerevisiae deletion strains, locus YNL071W, strain lat1, hits give low values 0.974 | S. cerevisiae deletion strains, locus YNL183C, strain NPR1, hits give low values 0.985 | S. cerevisiae deletion strains, locus YNL209W, strain ssb2, hits give low values 0.98 | S. cerevisiae deletion strains, locus YNL233W, strain BNI4, hits give low values 1 | S. cerevisiae deletion strains, locus YNL248C, strain rpa49, hits give low values 0.982 | S. cerevisiae deletion strains, locus YNL250W, strain rad50, hits give low values 1 | S. cerevisiae deletion strains, locus YNL271C, strain bni1, hits give low values 1.02 | S. cerevisiae deletion strains, locus YNL298W, strain CLA4, hits give low values 1.02 | S. cerevisiae deletion strains, locus YNL307C, strain MCK1, hits give low values 1.02 | S. cerevisiae deletion strains, locus YNL322C, strain KRE1 (second series), hits give low values 0.954 | S. cerevisiae deletion strains, locus YNL322C, strain KRE1, hits give low values 0.998 | S. cerevisiae deletion strains, locus YNR049C, strain mso1, hits give low values 0.974 | S. cerevisiae deletion strains, locus YNR052C, strain pop2, hits give low values 1.01 | S. cerevisiae deletion strains, locus YOL006C, strain TOP1, hits give low values 0.998 | S. cerevisiae deletion strains, locus YOL012C, strain htz1 1.16 | S. cerevisiae deletion strains, locus YOL147C, strain pex11, hits give low values 1.01 | S. cerevisiae deletion strains, locus YOR001W, strain rrp6, hits give low values 0.957 | S. cerevisiae deletion strains, locus YOR061W, strain CKA2, hits give low values 1 | S. cerevisiae deletion strains, locus YOR069W, strain VPS5, hits give low values 1 | S. cerevisiae deletion strains, locus YOR070C, strain gyp1, hits give low values 1 | S. cerevisiae deletion strains, locus YOR080W, strain dia2, hits give low values 0.981 | S. cerevisiae deletion strains, locus YOR083W, strain WHI5, hits give low values 0.957 | S. cerevisiae deletion strains, locus YOR106W, strain vam3, hits give low values 0.94 | S. cerevisiae deletion strains, locus YOR136W, strain idh2, hits give low values 0.989 | S. cerevisiae deletion strains, locus YOR144C, strain elg1, hits give low values 1 | S. cerevisiae deletion strains, locus YOR184W, strain ser1, hits give low values 0.895 | S. cerevisiae deletion strains, locus YOR231W, strain MKK1, hits give low values 1.03 | S. cerevisiae deletion strains, locus YOR265W, strain rbl2, hits give low values 0.98 | S. cerevisiae deletion strains, locus YOR270C, strain vph1, hits give low values 0.963 | S. cerevisiae deletion strains, locus YOR290C, strain snf2, hits give low values 0.999 | S. cerevisiae deletion strains, locus YOR316C, strain cot1, hits give low values 1 | S. cerevisiae deletion strains, locus YPL051W, strain arl3, hits give low values 1.01 | S. cerevisiae deletion strains, locus YPL078C, strain atp4, hits give low values 0.94 | S. cerevisiae deletion strains, locus YPL106C, strain sse1, hits give low values 0.936 | S. cerevisiae deletion strains, locus YPL240C, strain hsp82, hits give low values 0.977 | S. cerevisiae deletion strains, locus YPL241C, strain CIN2, hits give low values 1.01 | S. cerevisiae deletion strains, locus YPL256C, strain CLN2, hits give low values 1.05 | S. cerevisiae deletion strains, locus YPR119W, strain clb2, hits give low values 0.999 | S. cerevisiae deletion strains, locus YPR141C, strain kar3, hits give low values 1.01 | S. cerevisiae deletion strains, locus YPR163C, strain tif3, hits give low values 1.01 | S. cerevisiae deletion strains, locus YPR167C, strain met16, hits give low values 1.01 | S. cerevisiae deletion strains, strain wtn01, hits give low values 1.03 | S. cerevisiae strains, strain wild type, hits give low values 1.01
